Assay [1] in a line: antimalarial activity against Dd2 strain (AID 2302;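 active = growth inhibition above 50% at the single 2 µM test dose, taken to imply half-maximal potency below 2 µM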;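 also: 0% = DMSO untreated growth and 100% = chloroquine plus artemisinin killed control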). The following applies: P. falciparum Dd2 in RBCs, LDH growth readout, 72 h; at 2 µM; active compounds read high.
The nature of assay [2]: HepG2 cytotoxicity, primary screen, cytotoxicity control for P. falciparum antimalarial project, cell-based, ATP luminescence (AID 2303;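 active = inhibition above 50%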;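 also: 0% = DMSO wells and 100% = digitonin-killed cells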). As to conditions: HepG2 viability, 24-48 h, at 10 µM, active compounds read high.
In assay [3] the target is L-lactate dehydrogenase (Plasmodium falciparum (isolate CDC / Honduras)) (UniProt Q27743). Briefly: PfLDH activity inhibition – cell lysate, 3D7 strain, counter-screen for P. falciparum growth inhibition project (AID 2304).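 Also: 0% = vehicle and 100% = reference inhibitor.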 As to conditions: P. falciparum 3D7 crude extract, LDH APAD/NBT absorbance; at 2 µM; active compounds read high.
A short description of assay [4]: inhibition of 3D7 malaria parasite growth – strain 3D7 (AID 2306).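 Also: 0% = DMSO wells and 100% = chloroquine plus artemisinin control wells.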 As to conditions: P. falciparum 3D7 erythrocytic growth, LDH absorbance, 72 h; at 2 µM; active compounds read high.
Assay [5] has as its target Calcium-dependent protein kinase 1 (Plasmodium falciparum (isolate 3D7)) (UniProt P62344). The assay is described as follows: PfCDPK1 kinase inhibitors, biochemical, TCAMS library (AID 1159585; cut-off not given, nearly all actives have IC50 up to about 0.98 µM;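 also: inhibitors leave more ATP so luminescence rises with inhibition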). The following applies: recombinant PfCDPK1, Kinase-Glo ATP depletion luminescence.
The target in assay [6] is Plasmodium falciparum protein kinase 6 (PK6, PF3D7_1337100) (UniProt Q8IDW1). The assay is described as follows: PfPK6 kinase inhibitors, biochemical, TCAMS library (AID 1159586). The following applies: recombinant PfPK6, Kinase-Glo ATP depletion luminescence.
The target in assay [7] is Protein kinase 7 (PK7), Plasmodium falciparum 3D7 (PF3D7_0213400) (UniProt Q7YTF7). Briefly: inhibition of Plasmodium PK7 catalytic activity – biochemical, TCAMS antimalarial set, Kinase-Glo luminescence (AID 1159587). As to conditions: recombinant PfPK7, Kinase-Glo ATP depletion luminescence.
Assay [8] addresses Calcium-dependent protein kinase 4 (Plasmodium falciparum (isolate 3D7)) (UniProt Q8IBS5). The assay is described as follows: PfCDPK4 kinase inhibitors, biochemical, TCAMS library (AID 1159588; cut-off not given, nearly all actives have IC50 up to about 0.91 µM). The following applies: recombinant PfCDPK4, Kinase-Glo ATP depletion luminescence. On the technique in general: Kinase-Glo reads ATP consumption through a luciferase reaction.

The structures appear in SMILES notation. Values without a mark were called inactive. For part of these data: Results with a measured potency or affinity are listed apart. Activity calls are given as the source filed them. Unless noted, no rule for the calls is given here.

Calcium-dependent protein kinase 1 (Plasmodium falciparum (isolate 3D7)), sequence (P62344 whole entry, looked up): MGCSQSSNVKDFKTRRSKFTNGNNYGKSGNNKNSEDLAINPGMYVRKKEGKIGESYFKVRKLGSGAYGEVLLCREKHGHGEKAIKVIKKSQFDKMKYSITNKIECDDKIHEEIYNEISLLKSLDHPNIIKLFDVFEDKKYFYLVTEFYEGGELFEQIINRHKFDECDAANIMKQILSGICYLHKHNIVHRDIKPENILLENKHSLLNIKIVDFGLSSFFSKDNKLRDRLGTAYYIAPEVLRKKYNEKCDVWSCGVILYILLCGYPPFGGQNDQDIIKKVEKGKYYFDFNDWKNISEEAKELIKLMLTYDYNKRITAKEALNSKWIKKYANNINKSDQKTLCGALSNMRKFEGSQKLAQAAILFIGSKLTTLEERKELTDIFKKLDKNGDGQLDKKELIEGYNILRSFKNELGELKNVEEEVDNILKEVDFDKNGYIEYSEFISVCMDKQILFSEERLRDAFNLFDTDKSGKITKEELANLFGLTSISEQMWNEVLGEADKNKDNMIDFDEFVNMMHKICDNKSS
L-lactate dehydrogenase (Plasmodium falciparum (isolate CDC / Honduras)), sequence (Q27743 whole entry, looked up): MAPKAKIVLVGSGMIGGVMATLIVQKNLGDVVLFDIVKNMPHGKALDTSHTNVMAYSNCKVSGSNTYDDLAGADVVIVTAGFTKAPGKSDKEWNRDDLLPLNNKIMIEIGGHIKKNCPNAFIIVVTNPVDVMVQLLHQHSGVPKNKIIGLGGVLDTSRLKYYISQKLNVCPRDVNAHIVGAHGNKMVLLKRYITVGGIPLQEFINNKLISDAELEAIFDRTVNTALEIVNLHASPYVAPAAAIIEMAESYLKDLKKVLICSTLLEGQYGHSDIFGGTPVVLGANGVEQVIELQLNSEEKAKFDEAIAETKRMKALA
Protein kinase 7 (PK7), Plasmodium falciparum 3D7 (PF3D7_0213400), sequence (Q7YTF7 1-343): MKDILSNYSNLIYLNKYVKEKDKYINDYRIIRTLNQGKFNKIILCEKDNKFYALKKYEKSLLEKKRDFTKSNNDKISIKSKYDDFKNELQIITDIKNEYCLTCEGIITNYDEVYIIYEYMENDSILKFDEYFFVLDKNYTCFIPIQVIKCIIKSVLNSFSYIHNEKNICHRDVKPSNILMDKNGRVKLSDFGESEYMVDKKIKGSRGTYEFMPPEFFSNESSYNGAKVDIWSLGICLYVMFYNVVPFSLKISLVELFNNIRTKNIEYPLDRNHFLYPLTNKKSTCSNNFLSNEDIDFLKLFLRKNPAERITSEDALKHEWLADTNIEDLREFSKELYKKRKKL
Calcium-dependent protein kinase 4 (Plasmodium falciparum (isolate 3D7)), sequence (Q8IBS5 whole entry, looked up): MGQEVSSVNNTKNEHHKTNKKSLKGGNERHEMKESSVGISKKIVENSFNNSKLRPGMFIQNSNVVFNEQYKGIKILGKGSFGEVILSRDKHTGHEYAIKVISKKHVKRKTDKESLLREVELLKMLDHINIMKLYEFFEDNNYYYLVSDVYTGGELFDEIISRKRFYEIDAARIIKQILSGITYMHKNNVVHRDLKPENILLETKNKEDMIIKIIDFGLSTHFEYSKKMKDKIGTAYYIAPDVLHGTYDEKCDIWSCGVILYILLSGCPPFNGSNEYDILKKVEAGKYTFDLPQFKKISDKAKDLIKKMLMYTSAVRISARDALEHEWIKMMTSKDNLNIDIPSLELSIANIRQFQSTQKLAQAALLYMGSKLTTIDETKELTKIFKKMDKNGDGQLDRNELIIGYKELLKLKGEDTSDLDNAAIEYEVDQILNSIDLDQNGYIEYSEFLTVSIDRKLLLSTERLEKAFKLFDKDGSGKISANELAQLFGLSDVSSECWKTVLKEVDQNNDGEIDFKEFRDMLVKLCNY
Plasmodium falciparum protein kinase 6 (PK6, PF3D7_1337100), sequence (Q8IDW1 1-305): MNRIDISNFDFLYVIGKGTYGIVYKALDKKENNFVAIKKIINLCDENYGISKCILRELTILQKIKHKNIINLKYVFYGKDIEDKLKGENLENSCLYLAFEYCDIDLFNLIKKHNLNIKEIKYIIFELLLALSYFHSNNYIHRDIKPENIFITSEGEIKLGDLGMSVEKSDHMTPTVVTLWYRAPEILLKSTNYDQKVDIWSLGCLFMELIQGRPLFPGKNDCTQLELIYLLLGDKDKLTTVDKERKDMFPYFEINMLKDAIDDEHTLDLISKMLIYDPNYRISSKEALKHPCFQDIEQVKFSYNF

Take `COc1cc(NC(=O)c2sc(-c3ccc(Cl)cc3)cc2NC(=O)c2cccnc2)ccc1OCCN1CCCC1`: the growth inhibition is 77% (active) in assay [1] and 94% (active) in assay [4]. Besides, the inhibition – broadly, the drop in the measured response relative to a control, in per cent – in assay [2] is 38%; in assay [3], -1%. The outcome in assay [5], in assay [6], in assay [7] and in assay [8] was inactive.
Regarding `c1cncc(CN2CCN(Cc3ccc(-c4ccc(-c5nc6ccccc6[nH]5)s4)cc3)CC2)c1`, the growth inhibition in assay [1] is 34%; in assay [4], 97% (active). The inhibition is 32% in assay [2] and 6% in assay [3]. Besides, the outcome in assay [5], in assay [6], in assay [7] and in assay [8] was inactive.
For `Cc1ccc(CNc2ccc3ncc(-c4cccc(C(=O)NCCN(C)C)c4)n3n2)c(C)c1`, the figures for the growth inhibition in assay [1] and in assay [4] were 78% (active) and 100% (active), respectively. Also, the inhibition in assay [2] is 97% (active); in assay [3], -3%. Also, the result in assay [5], in assay [6], in assay [7] and in assay [8] was inactive.
Consider `Cc1sc(CNCCCNc2cc(=O)c3ccccc3[nH]2)c(C(F)(F)F)c1C`, for which the growth inhibition in assay [1] was 70% (active); in assay [4], 99% (active). Further, the inhibition in assay [2] is -12%; in assay [3] it was 1%. The result in assay [5], in assay [6], in assay [7] and in assay [8] was inactive.
Consider `CC(Cc1ccc(CN2CCN(Cc3ccccc3)CC2)cc1)NCC(O)c1cccc(C(F)(F)F)c1` (stereo not drawn), for which the growth inhibition in assay [1] is 98% (active); in assay [4] it was 97% (active). Moreover, the inhibition in assay [2] was 51% (active); in assay [3], -7%. For the same compound, the result in assay [5], in assay [6], in assay [7] and in assay [8] was inactive.
For `Cc1ccccc1C1CCN(C2CCC(NC(=O)C3=Cc4cc(Cl)ccc4OC3)CC2)CC1` (stereo not drawn), the growth inhibition in assay [1] is 99% (active); in assay [4], 100% (active). In addition, the inhibition was 51% (active) in assay [2] and 0% in assay [3]. For the same compound, the result in assay [5], in assay [6], in assay [7] and in assay [8] was inactive.
In the case of `Cc1ccc2ccccc2c1CCCON1C(N)=NC(N)=NC1(C)C`, the growth inhibition in assay [1] was 97% (active); in assay [4], 95% (active). In addition, the inhibition in assay [2] is 65% (active); in assay [3], 5%. The outcome in assay [5], in assay [6], in assay [7] and in assay [8] was inactive.
For the compound `CCCCNC(=O)c1[nH]c2c(NC(=O)COc3ccccc3)cccc2c1-c1cccc(NC(=O)C(N)CO)c1` (stereo not drawn), the growth inhibition in assay [1] is -3%; in assay [4], 87% (active). Moreover, the inhibition was 11% in assay [2] and -3% in assay [3]. Also, the result in assay [5], in assay [6], in assay [7] and in assay [8] was inactive.
With `C[C@H](NC(=O)c1c(OC2CN(C(c3ccccc3)c3ccccc3)C2)c(-c2ccccc2)nc2ccccc12)C1CCCCC1`, the growth inhibition in assay [1] was 74% (active); in assay [4] it was 92% (active). Moreover, the results for the inhibition in assay [2] and in assay [3] were 0% and 2%, respectively. Moreover, the outcome in assay [5], in assay [6], in assay [7] and in assay [8] was inactive.
Turning to `O=C(Nc1ccc2ccccc2c1)c1ccc(CN2CCC(Cc3ccccc3)CC2)cc1`, the growth inhibition in assay [1] was 10%; in assay [4] it was 95% (active). Also, the inhibition in assay [2] was 38%; in assay [3], -8%. The outcome in assay [5], in assay [6], in assay [7] and in assay [8] was inactive.
As for `CC(CN(C)C)C(=O)Nc1ccc(-c2cccc(-c3nc4ccc(C(F)(F)F)cc4[nH]3)c2)cc1` (stereo not drawn), the growth inhibition in assay [1] was 85% (active); in assay [4], 101% (active). For the same compound, the inhibition in assay [2] was 30%; in assay [3], -1%. Besides, the outcome in assay [5], in assay [6], in assay [7] and in assay [8] was inactive.
On to `Cn1cnc(CCNC(=O)c2cccc(-c3ccc(-c4nc5ccc(F)cc5[nH]4)cc3)c2)c1`, for which the growth inhibition was 5% in assay [1] and 88% (active) in assay [4]. Moreover, the inhibition in assay [2] is 26%; in assay [3] it was 4%. The outcome in assay [5], in assay [6], in assay [7] and in assay [8] was inactive.
As to `Cc1cccc(C)c1OC(=O)CSc1nnc(-c2ccccc2O)o1`, the growth inhibition in assay [1] was -2%; in assay [4], 97% (active). Also, the figures for the inhibition in assay [2] and in assay [3] were 11% and 0%, respectively. The result in assay [5], in assay [6], in assay [7] and in assay [8] was inactive.
On to `COc1ccc(-c2nc(NC(=O)Cc3ccc(OC)c(OC)c3)sc2C)cc1`, for which the growth inhibition in assay [1] is 22%; in assay [4], 93% (active). Also, the results for the inhibition in assay [2] and in assay [3] were 33% and -2%, respectively. Further, the outcome in assay [5], in assay [6], in assay [7] and in assay [8] was inactive.
Take `O=C(NC1CC1)c1ccc(N2CCC(Cc3ccccc3)CC2)nc1`: the growth inhibition in assay [1] is 92% (active); in assay [4], 95% (active). The results for the inhibition in assay [2] and in assay [3] were 13% and 5%, respectively. For the same compound, the outcome in assay [5], in assay [6], in assay [7] and in assay [8] was inactive.
`C[C@H]1CN(Cc2cccc(-c3cc(CNC(=O)c4cccc(C(=O)c5ccc(Cl)c(Cl)c5)c4)ccc3F)c2)CCN1`: the figures for the growth inhibition in assay [1] and in assay [4] were 42% and 85% (active), respectively. In addition, the inhibition is 40% in assay [2] and 2% in assay [3]. The outcome in assay [5], in assay [6], in assay [7] and in assay [8] was inactive.
As to `COc1ccc(-c2cc(C(=O)N3CCc4ccccc43)c3ccccc3n2)cc1OC`, the growth inhibition in assay [1] is 48%; in assay [4], 85% (active). For the same compound, the values for the inhibition in assay [2] and in assay [3] were 5% and 3%, respectively. The outcome in assay [5], in assay [6], in assay [7] and in assay [8] was inactive.
For `O=C(/C=C/c1ccc(Cl)cc1)NCCCCCN1CCCC(C(=O)Nc2ccc(Cl)c(Cl)c2)C1` (stereo not drawn), the growth inhibition in assay [1] is 3%; in assay [4] it was 96% (active). For the same compound, the inhibition was 27% in assay [2] and -3% in assay [3]. Moreover, the outcome in assay [5], in assay [6], in assay [7] and in assay [8] was inactive.
As to `C=CCNC(CCCCC)c1ccc(OCCOc2ccc(C(CCCCC)NCC=C)cc2)cc1` (stereo not drawn), the growth inhibition is 48% in assay [1] and 88% (active) in assay [4]. Further, the inhibition in assay [2] is 100% (active); in assay [3] it was -6%. Moreover, the outcome in assay [5], in assay [6], in assay [7] and in assay [8] was inactive.
In the case of `CCCc1ccc(NC(=O)c2cccc(CN3CCCN(Cc4cccc(C#N)c4)CC3)c2)cc1`, the results for the growth inhibition in assay [1] and in assay [4] were 0% and 85% (active), respectively. In addition, the inhibition in assay [2] is 20%; in assay [3], -4%. For the same compound, the result in assay [5], in assay [6], in assay [7] and in assay [8] was inactive.
Consider `Cc1cc(N[C@@H](Cc2ccccc2)C(=O)NC2CCCC2)nc(NCc2ccccc2C)n1`, for which the growth inhibition in assay [1] was 20%; in assay [4] it was 91% (active). The inhibition was 2% in assay [2] and 3% in assay [3]. In addition, the result in assay [5], in assay [6], in assay [7] and in assay [8] was inactive.

(Values after PubChem BioAssay.)
